Source: PubChem BioAssay (Broad Institute)
Shown are actives, neighbours in structure and some others; about 1.4% of the full set was active somewhere.
ERAP1 HTS inh: ERAP1 (human) enzyme inhibition; Q9NZ08; recombinant ERAP1, Leu-AMC fluorescence, 60 min; inhibition, % at 10.7 µM; 0.15% of 340,000 active;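 active = mean replicate inhibition of at least 30%, or all replicates individually reaching that 30% level; inactive = mean below 30% and not every replicate reaching it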
INS-1E GSIS act: GLuc luminescence reporter in INS-1E cells, primary screen for activators of glucose-dependent secretion of insulin; activation, % at 16.6 µM; INS-1E GLuc reporter insulin secretion, 2-3 h; 0.61% of 370,000 active; AID 743287;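 active = lowest replicate activation of at least 40%, so every replicate reaches that level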
RAD52 anneal inh: inhibitors of human RAD52 DNA annealing | inhibition, % at 18.7 µM | P43351 | recombinant RAD52 DNA annealing, FRET fluorescence | 0.46% of 360,000 active;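 active = every replicate showing at least 50% inhibition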
RAD54 branch: inhibitors of human RAD54 branch migration. AID 602329. Q92698. RAD54 Holliday junction branch migration, FAM/BHQ fluorescence. 0.14% of 360,000 active. inhibition, % at 10.4 µM;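 active = mean normalized replicate activity at least 40 and at least half of replicates scoring 40 or more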;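 note: inhibitors cause a drop in the FAM fluorescence signal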
Target sequence (Q92698 whole entry, looked up): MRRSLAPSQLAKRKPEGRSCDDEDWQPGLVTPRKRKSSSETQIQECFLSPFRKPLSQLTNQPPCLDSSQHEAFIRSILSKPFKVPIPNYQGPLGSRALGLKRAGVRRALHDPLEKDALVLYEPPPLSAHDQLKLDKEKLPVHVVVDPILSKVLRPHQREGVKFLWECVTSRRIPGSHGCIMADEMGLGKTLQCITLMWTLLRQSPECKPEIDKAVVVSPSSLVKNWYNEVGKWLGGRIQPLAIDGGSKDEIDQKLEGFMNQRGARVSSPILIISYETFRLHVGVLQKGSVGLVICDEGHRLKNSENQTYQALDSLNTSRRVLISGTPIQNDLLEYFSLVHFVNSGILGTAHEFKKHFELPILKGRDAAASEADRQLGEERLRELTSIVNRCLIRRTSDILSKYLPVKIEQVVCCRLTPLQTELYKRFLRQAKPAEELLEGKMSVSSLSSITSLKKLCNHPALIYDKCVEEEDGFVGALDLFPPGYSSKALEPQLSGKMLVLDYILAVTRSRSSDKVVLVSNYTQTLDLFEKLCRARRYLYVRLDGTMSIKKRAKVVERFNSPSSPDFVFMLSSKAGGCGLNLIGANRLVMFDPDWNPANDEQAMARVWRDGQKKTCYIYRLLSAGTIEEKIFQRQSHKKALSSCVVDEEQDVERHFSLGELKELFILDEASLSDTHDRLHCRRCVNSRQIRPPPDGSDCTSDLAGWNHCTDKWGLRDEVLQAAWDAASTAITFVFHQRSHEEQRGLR
PGC1a acetyl inh: lowers PGC1a acetylation signal in U2OS cells. AID 651687. 0.17% of 350,000 active. AlphaScreen anti-acetyl-lysine; with virally co-expressed GCN5 acetyltransferase. inhibition, % at 15.6 µM;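 active = every replicate shows inhibition of at least 40%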
AF4-AF9 inh: blocks AF4 peptide binding to human AF9. AlphaScreen, biotin-AF4 peptide binding to FLAG-AF9. P42568. inhibition, % at 10 µM. 0.47% of 350,000 active;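 active = every replicate reaching a set inhibition limit, whatever the replicate mean, cut at about 25% in these data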
RAD52 DNA ctr: counter-screen for RAD52 inhibitors: DNA binding compounds; AID 652128; Salmon sperm DNA/acridine orange FP displacement; AC50, µM; 8% of 1,000 active; shares compounds with RAD52 anneal inh;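 active = fitted half-maximal concentration for signal loss at or below twice the highest dose tested, in every separate run, actives reach about 64 µM in these data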
A number is an active result; . = inactive; ? = inconclusive; / = not tested or not shown; ! = a repeat was not active.

SMILES	ERAP1 HTS inh	INS-1E GSIS act	RAD52 anneal inh	RAD54 branch	PGC1a acetyl inh	AF4-AF9 inh	RAD52 DNA ctr
COc1ccc(Cc2c3cc(OC)c(OC)cc3cc[n+]2C)cc1OC	/	/	/	.	.	/	/
CN(C)CCN(C)Cc1ccccc1Sc1cccc2ccccc12	.	.	52.3	.	.	36.3	.
COc1ccccc1CN(C)C[C@@H]1OCc2ccccc2-c2c(n(C)c3ccccc23)C(=O)N([C@H](C)CO)C[C@H]1C	/	.	/	/	/	/	/
O=C(C1CCCC1)N1CC[C@H]2[C@H](CO)Nc3ccc(C4=CCCCC4)cc3[C@H]21	.	.	.	/	.	.	/
Cc1ccc2sc(N(CCCN(C)C)C(=O)c3ccc(S(=O)(=O)N(C)C4CCCCC4)cc3)nc2c1C	.	.	60.8	.	.	.	.
CCOc1cc2[nH]c(=S)n(Cc3ccc(C(=O)NCCN(CC)CC)cc3)c(=O)c2cc1OCC	.	.	53	.	.	.	.
CN=c1oc2ccc(Cl)cc2cc1C(N)=O	/	/	/	.	.	/	/
Cc1ccc(S(=O)(=O)N(C)C)cc1NC(=O)CN1C(=O)NC2(CCCCCC2)C1=O	.	.	.	.	/	.	/
CC[n+]1c(C=C2C=C(C)OC(C)=C2)sc2ccccc21	.	.	58.7	/	.	.	.
COc1ccc(NC(=O)Nc2ccc3c(c2)C(=O)N([C@@H](C)CO)C[C@@H](C)[C@H](CN(C)Cc2ccc(C(F)(F)F)cc2)OCCCC[C@@H](C)O3)cc1	.	.	.	.	.	.	/
CN(C)Cc1c(OC(=O)c2ccc(N)cc2)ccc2ccccc12	.	.	59.1	.	.	.	.
CCOC(=O)c1c(C)n(CC(O)CN(C)C)c2cc(Br)c(OC)cc12 (stereo not drawn)	.	.	84.6	/	/	.	.
COc1cc(OC)nc(Nc2nc(C(N)CCc3ccccc3)cs2)n1 (stereo not drawn)	.	.	62.3	.	.	.	.
O=C(C[C@@H]1CC[C@H](NC(=O)Nc2ccccc2F)[C@H](CO)O1)NCc1ccc(Cl)cc1	.	.	.	.	.	.	/
CCN1CCN(c2cc(C)c3cc(NC(=S)N(CC)CC)ccc3n2)CC1	/	.	68	/	.	25	.
Cn1nc(-c2ccc(Cl)cc2)c2cc(C(=O)NCC3CCCO3)sc21 (stereo not drawn)	/	.	.	.	.	.	/
Cc1ccc2nc(N(CCCN(C)C)C(=O)c3ccc(S(=O)(=O)N4CCc5ccccc5C4)cc3)sc2c1	.	.	73.8	.	/	.	.
C[C@H](CO)N1C[C@H](C)[C@H](CN(C)Cc2ccc(C(=O)O)cc2)OCCCC[C@H](C)Oc2ccc(NC(=O)NC3CCCCC3)cc2C1=O	.	.	.	.	.	.	/
CC1(C)Cc2c(c(N3CCCC3)nc3sc4c(N5CCN(CCO)CC5)ncnc4c23)CO1	.	.	57.8	.	.	.	.
Cc1cc(N/N=C/c2ccccc2O)c2ccccc2n1	.	.	102	104	/	?	.
CCCNc1nc(Cl)nc(NCc2cccnc2)n1	.	.	85	/	.	.	.
CNC(=O)C[C@@H]1CC[C@H]2[C@H](COc3ccc(NC(=O)c4ccc(F)c(F)c4)cc3C(=O)N2C)O1	.	.	.	.	.	.	/
CN(C)CCCNC(=O)C[C@H]1CC[C@H]2[C@@H](COc3ccc(NC(=O)CN(C)C)cc3C(=O)N2C)O1	/	.	/	/	/	/	/
CC(=O)Nc1ccc2c(c1)CC(=O)N(C)C[C@@H](C)[C@H](CN(C)C)O2	/	.	/	/	/	/	/
CC1=CC(=O)C(C(C)C)=C/C1=N/OS(=O)(=O)c1ccccc1	.	/	.	.	.	.	/
SMILES	ERAP1 HTS inh	INS-1E GSIS act	RAD52 anneal inh	RAD54 branch	PGC1a acetyl inh	AF4-AF9 inh	RAD52 DNA ctr
CCN1CCc2nc(N)sc2C1	.	.	68.9	/	.	.	.
C[C@H]1[C@@H](c2ccccc2)Oc2ccc(Cl)cc2S(=O)(=O)N1Cc1cccc(F)c1	.	.	.	/	/	.	/
C[C@H]1CN(C)C(=O)c2cc(NS(C)(=O)=O)ccc2O[C@H]1CN(C)C	/	.	/	/	/	/	/
CNC(=O)C[C@H]1CC[C@H]2[C@@H](COc3ccc(NC(=O)C(C)C)cc3C(=O)N2C)O1	/	.	/	.	.	/	/
CN(C)CCCN=c1cc(-c2ccccc2)oc2ccc(Cl)cc12	.	.	80	/	/	.	28µM
OCCNc1nc(Nc2cccc(O)c2)nc2ccccc12	.	.	.	/	.	.	/
Cc1cccc(N(CC(=O)NC2CCCCC2)C(=O)c2csnn2)c1	.	.	.	.	.	.	/
Cc1ccc(-c2[nH]c3cc(C(=O)NCCCn4ccnc4)ccc3c(=O)c2O)cc1	.	.	80	.	.	57	.
C[N+]1(CC(=O)NNc2c3ccccc3nc3ccccc23)CCOCC1	.	.	101	/	/	.	9µM
CO[C@@H]1CN(C)C(=O)c2ccc(NC(=O)C3CC3)cc2OC[C@H](C)NC[C@@H]1C	.	.	.	.	.	.	/
CS(=O)(=O)Nc1ccc2c(c1)[C@H]1C[C@H](CC(=O)N3CCc4ccccc4C3)O[C@H](CO)[C@H]1O2	.	.	.	.	.	.	/
CCN1CCN(Cc2ccc(C(=O)Nc3ccc(C)c(NCc4cnc(NC(=O)OC)cn4)c3)cc2C(F)(F)F)CC1	.	.	96!	.	.	.	.
CC(C)Oc1ccc(C(CCNCc2ccc(O)cc2)c2ccccc2)cc1 (stereo not drawn)	.	.	.	.	.	.	/
CO[C@H]1CC[C@@H]2CCOc3ccc(C#N)cc3C(=O)N(C)C[C@H](C)C(=O)N(C)C[C@H]1O2	.	.	.	.	/	.	/
COc1cccc(-c2nc(N3CCN(C)CC3)c3ccccc3n2)c1O	.	.	87	/	.	.	?
C[C@H]1CN([C@@H](C)CO)C(=O)c2ccccc2-c2ccccc2CO[C@@H]1CN(C)S(=O)(=O)c1cccc(F)c1	/	.	/	/	/	/	/
CC1=NN(c2cccc(F)c2)C(=O)/C1=C/c1ccc(N(C)C)cc1	.	.	.	.	.	.	/
COc1ccc(NC(=O)O[C@@H](C)[C@@H]2CN3CCc4c([nH]c5ccc(-c6ccc(OC)cc6)cc45)[C@@H]3C[C@@H]2N(C)C(=O)Nc2ccc(OC)cc2)cc1	/	.	53	.	.	.	.
Cc1nc2cc(Oc3nc(NCCN(C)C)nc4ccsc34)ccc2s1	.	.	78	.	.	.	.
Nc1ccc(NC(=O)CCN2CCOCC2)cc1	.	.	59.6	.	/	.	.
CCN1CCN(Cc2ccc(NC(=O)c3ccc(C)c(NC(=O)C(=O)c4c[nH]c5ccccc45)c3)cc2C(F)(F)F)CC1	.	.	99!	.	.	.	.
Cc1sc2cc3c(c(C(=O)c4ccccc4)[n+]2c1C)-c1cccc2cccc-3c12	.	.	102.8	/	/	25.4	61.1µM
Clc1ccc2[nH]c3c(c2c1)CNCC3	.	.	65	.	.	.	.
CN1CCN(CCCNCc2cn(CCC#N)c3ccccc23)CC1	.	.	63	.	.	25	.
C[C@@H]1CN([C@H](C)CO)C(=O)c2cc(NC(=O)C3CCCCC3)ccc2O[C@H]1CN(C)Cc1ccccc1	.	.	.	.	/	.	/
CN(C)CCCN(C(=O)c1ccco1)c1nc2ccc(Br)cc2s1	.	.	57	/	.	.	.
